Screening data: PubChem, National Center for Advancing Translational Sciences (NCATS)
TRPV1 agonist: agonists of human vanilloid receptor 1 (TRPV1); Q8NER1; TRPV1-expressing cells, Fluo-8 calcium influx, agonist mode; activation, % at 8.33 µM; 320,000 tested, 0.19% active; AID 540275; in the data active means activation above about 80%; inconclusive means between about 30% and that limit; further: 0% is about no effect
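Fluo-8 calcium influx in TRPV1-expressing cells, kinetic read (ex 480/em 520 nm). Compound added and read 3 min for agonist activity, followed by capsaicin at EC20 final and 2 min further read for enhancement.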
RORgamma inh: ROR gamma (mouse) transcription inhibition; P51450; 310,000 tested, 5.4% active; Potency, µM (highest dose often 53.6 µM), for inactives: at the top dose activity change, negative = inhibition, hits mostly inhibitors; Drosophila S2 Gal4-RORgamma UAS-luciferase reporter, 20 h; further: potency means the concentration at half of the fitted maximal effect; on the % scale 0 is the no-effect control and ±100 the full control effect; nearly all actives have a fitted effect of over 60% in size
Target sequence (P51450 whole entry, looked up, the tested form may be a part): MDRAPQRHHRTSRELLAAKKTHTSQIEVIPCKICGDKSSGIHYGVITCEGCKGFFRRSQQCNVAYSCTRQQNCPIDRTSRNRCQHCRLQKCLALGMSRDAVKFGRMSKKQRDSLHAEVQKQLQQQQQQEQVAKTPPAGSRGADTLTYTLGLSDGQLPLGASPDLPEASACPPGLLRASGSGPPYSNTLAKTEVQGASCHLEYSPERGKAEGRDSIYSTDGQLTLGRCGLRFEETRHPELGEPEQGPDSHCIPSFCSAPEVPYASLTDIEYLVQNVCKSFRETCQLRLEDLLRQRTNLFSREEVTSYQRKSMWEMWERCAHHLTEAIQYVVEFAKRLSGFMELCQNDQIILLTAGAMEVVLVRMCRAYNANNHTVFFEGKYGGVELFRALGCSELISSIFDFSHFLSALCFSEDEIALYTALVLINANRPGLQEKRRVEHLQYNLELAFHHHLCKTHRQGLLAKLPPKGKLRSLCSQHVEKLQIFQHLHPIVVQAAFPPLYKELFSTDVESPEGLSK
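Drosophila S2 cells stably expressing Gal4-DBD/mouse RORγ fusion under metallothionein promoter plus UAS-luciferase; compound 1 h, then 700 uM CuSO4 induction for 20 h at ambient temperature; inhibition read as reduced luminescence.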
TRPV1 PAM: human TRPV1 potentiation; Q8NER1; TRPV1-expressing cells, Fluo-8 calcium influx, capsaicin EC20 potentiation; potentiation, % at 8.33 µM; 320,000 tested, 0.02% active; in the data active means potentiation above about 80%; inconclusive means between about 30% and that limit; further: 0% is about no effect
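TRPV1-expressing cells were cultured overnight at 35.5C and loaded with Fluo-8 calcium dye for 40 to 90 min at room temperature. After a 10 s baseline, compound was added and calcium influx was read kinetically for 3 min (ex 480/em 520 nm).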
uPA surface inh: cell surface uPA generation inhibition | 330,000 tested, 0.31% active | Potency, µM (titrated, usually from 38.3 µM), for the others: at the highest dose activity change, negative = inhibition, hits mostly inhibitors | cell surface uPA generation assay, qHTS | AID 540303; active means well fitted inhibition curve with a large enough effect; inconclusive means small, poorly fitted or top-dose-only effect; inactive means no such curve, though single readings can be large or run the other way; tested in mouse RAW 264.7 cells; further: potency means the concentration at half of the fitted maximal effect; on the % scale 0 is the no-effect control and ±100 the full control effect; nearly all actives have a fitted effect of over 55% in size
VP16 counter: Gal4-VP16 reporter inhibition counter-screen | Potency, µM (titrated, usually from 53.6 µM), inactives show at the top dose activity, negative = inhibition, most hits filed as inhibitors | 310,000 tested, 3.5% active | Drosophila S2 Gal4-VP16 UAS-luciferase, luminescence, 20 h | AID 2546;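 further: Gal4-VP16 expression switched on by copper sulfate through the metallothionein promoter; potency means the concentration at half of the fitted maximal effect; on the % scale 0 is the no-effect control and ±100 the full control effect; nearly all actives have a fitted effect of over 50% in size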
* hit, by the source's call; ? = inconclusive; nt = not tested or not shown; ! = not active in a repeat; [ ] = another dose, or the depositor's remark. Most compounds without a hit are left out; they make up all but 5.8% or so of the library. Unless noted, the call rests on the fitted dose curve; in most records, active means well fitted curve in the direction sought with a large enough effect; inconclusive means small, poorly fitted or top-dose-only effect, or another doubt; inactive means no such curve, though single readings can be large; an effect the other way counts as inactive or inconclusive.

SMILES | TRPV1 agonist | RORgamma inh | TRPV1 PAM | uPA surface inh | VP16 counter
C=C1C(=O)[C@@]23[C@H](O)C[C@@H]4C(C)(C)CC[C@H](O)[C@@]4(C)[C@@H]2CC[C@@H]1[C@H]3O | 1 | 2.8µM* | 5 | ? | 5.6µM*
O[C@@H]1[C@@H]2O[P@@](O)(=S)OC[C@H]2O[C@H]1n1cnc2cc(Cl)c(Cl)cc21 | nt | -3% | nt | nt | -8%
Cc1ccc(N2C(=O)NC(=O)/C(=C/C=C/c3ccco3)C2=O)cc1 | 9 | 13µM* | 22 | -14% | 10µM*
Cc1ccc2c(c1)Cc1c(C(=O)NN3CCCCC3)nn(-c3ccc(Cl)cc3Cl)c1-2 | nt | ? | nt | nt | -5%
CCCBr | nt | 4% | nt | nt | -1%
COC(=O)C[C@@](O)(CCC(C)(C)O)C(=O)O[C@@H]1C(OC)=C[C@]23CCCN2CCc2cc4c(cc2[C@@H]13)OCO4 | nt | 0.089µM* | nt | nt | 0.11µM*
O=C(Oc1ccccc1)N1CCC[C@@]2(CCN(Cc3nccs3)C2)C1 | nt | 0% | nt | nt | 1%
N#CC(C(=O)C12CC3CC(CC(C3)C1)C2)c1nc2ccccc2[nH]1 (centres undefined) | 18 | 4µM* | -15 | 0% | 10µM*
CC[C@@]1(O)C(=O)OCc2c1cc1n(c2=O)-c2cc3ccccc3nc2C1 | nt | 0.13µM* | nt | nt | ?
CCOC(=O)C1(Cc2ccc(Cl)cc2)CCN(C(C)Cc2ccc(O)c(OC)c2)CC1 (centres undefined) | 9 | -12% | -1 | ? | 16µM*
COC1C=CC23c4cc5c(cc4CN(CC2O)C3C1)OCO5 (centres undefined) | nt | 3.2µM* | nt | nt | 1.3µM*
CC(C)(C)C(=O)Nc1ccc(-c2csnn2)cc1 | 28 | 8% | -25 | ? | -6%
CCCCCC[C@H]1C(=O)O[C@H](C)[C@H](NC(=O)c2cccc(NC=O)c2O)C(=O)O[C@@H](C)[C@@H]1OC(=O)CC(C)C | nt | ? | nt | nt | 2%
O=c1[nH]c(=O)n(CCC2=CCCCC2)c(O)c1/C=N/Nc1cccc2ccccc12 | -9 | -38% | 8 | 1% | ?
Cc1ccc(OP(=O)(Oc2ccc(C)cc2)Oc2ccc(C)cc2)cc1 | nt | 40% | nt | nt | -18%
Cc1cccc(C)c1NC1=NCCCS1 | 1 | 10µM*! | 8 | 14% | -2%
O=C(O)c1cc(O)c2c(c1)C(=O)c1cccc(O)c1C2=O | 2 | ? | 1 | ? | ?
COc1cc(Cl)ccc1NC(=S)N(CCCN1CCOCC1)Cc1cn(C)c2ccccc12 | 2 | 11µM* | -5 | ? | ?
Cn1cc(S(=O)(=O)N2CCc3ccccc32)cc1C(=O)NC(C)(C)C | -2 | -6% | 12 | ? | 5µM*
Cc1[nH]c(=O)n(C(C)(C)C)c(=O)c1Cl | nt | 4% | nt | nt | 2%
C=C1[C@@H]2C[C@]3(C(CC2=O)[C@]24C5C[C@H]3[C@H]2N(CC)C[C@]5(C)CC[C@@H]4O)[C@@H]1O (some centres undefined) | nt | -23% | nt | nt | -5%
S=C(Nc1ccccc1)Nc1cccc(Br)c1 | 0 | 11µM* | -9 | -24% | 8%[10 µM]
CCCc1cc2c(n1Cc1cccc(Cl)c1)C(C)C1CN(C(=O)c3ccccc3)C(C)(C(=O)OC)C21 (centres undefined) | nt | ? | nt | nt | 6%
CNC(=O)Oc1ccc(-c2cn3cc(Cl)ccc3n2)cc1 | 25 | 6.3µM* | -18 | -8% | ?
